Measurements as given in the supplement of paper PMC6555819.

How the values were obtained:
Assay in all cases: PBM binding z-score (relative to random genomic background probes); higher = stronger binding; sequences stand for … in GC…GCGATTGACAGCGTAGAATGAAGG
[1] = system: RARb homodimer (NR concentration 270 nM)
Outline: (§1)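 For binding z-scores, the reference was random background probes on custom Agilent 4×180K protein-binding microarrays. These arrays were incubated 1 h with ligand-free nuclear receptor dimers in PBS pH 7.4, 2% milk, 0.02% Triton X-100, 1 mM DTT, 0.2 mg/mL BSA and 0.4 mg/ml salmon testes DNA. Fluorescence was scanned after antibody detection of each partner (one per run) and regression-normalized.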

[2] = system: RARg:RXRa (NR concentration 270 nM, RXRa partner concentration 90 nM)
Outline: as §1

[3] = system: RARg homodimer (NR concentration 270 nM)
Outline: as §1

[4] = system: RXRa DBDmut IVT, anti-RXR (DBD mutation: RXRa K156A/R161A, NR concentration 90 nM)
Outline: as §1

[5] = system: RXRa homodimer (NR concentration 180 nM)
Outline: as §1

[6] = system: THRa:RXRa (NR concentration 90 nM, RXRa partner concentration 90 nM)
Outline: as §1

[7] = system: THRa homodimer (NR concentration 90 nM)
Outline: as §1

[8] = system: VDR:RXRa (NR concentration 270 nM, RXRa partner concentration 90 nM)
Outline: as §1

[9] = system: VDR homodimer (NR concentration 270 nM)
Outline: as §1

Sequence | PBM binding z-score [1] | PBM binding z-score [2] | PBM binding z-score [3] | PBM binding z-score [4] | PBM binding z-score [5] | PBM binding z-score [6] | PBM binding z-score [7] | PBM binding z-score [8] | PBM binding z-score [9]
TGTTAAAGTTCAAAGGTAACGTAAGTATCCACAC | 3.61 | 5.89 | 5.47 | 4.41 | 6.91 | 3.42 | 0.278 | 4.87 | 2.82
TCTTGTAGATCAAAGGTTATGAAAGCCGAAGCCT | 1.25 | 1.65 | 0.684 | 0.966 | 3.08 | 1.46 | -0.27 | 1.25 | 0.204
CCTTACGGGTCACTCCAGGTTATAGAATCGGAGT | 3.06 | 4.57 | 4.54 | 1.91 | 4.61 | 5.18 | 0.576 | 4.17 | 1.39
CGAACTAGGTCAGAACAGGACAGTGAAGGATGAT | 1.92 | 2.45 | 3.34 | 0.418 | 1.23 | 3.41 | 0.173 | 0.634 | -0.0967
TCATATAGGTAAATGCTTGGTGAAAGTCCGATCT | 0.222 | 0.052 | 0.0294 | 1.52 | 0.692 | 0.0324 | 0.34 | 0.808 | 0.414
GCTCGGAAGACAAGGTCAGAGCTTTGTCCGTAGA | 2.34 | 2.28 | 1.86 | 0.349 | 2.11 | 2.52 | 0.95 |  | 0.19
TCTTGTAGATCAACATGAGGTTAAGAAAGATCGA | 0.695 | 1.12 | 0.455 | 0.475 | 1.27 | 2.18 | 0.657 | 1.1 | 0.413
TCTAGTTGGTCACGGAGGTAACACACGACGGGTA | 1.39 | 1.24 | 1.7 | 0.681 | 1.04 | 1.12 | 0.797 | 1.03 | 0.198
GCTGCTAGGTCAGGTAGGTCAGCTAACGGGTACG | 4.09 | 4.09 | 4.85 | 0.899 | 2.38 | 2.78 | 0.866 | 3.35 | 0.966
ACTTACGGGTCAACGAGGTTAGAGCACGCGTATA | 3.62 | 5.52 | 5.15 | 2.34 | 5.87 | 3.7 | 0.878 | 7.15 | 2.6
GCGACTGGGGCATCAGCAGGTGACCATAACTTAA | 0.835 | 0.367 | 0.374 | -0.296 | -0.0343 | 0.956 | -0.08 | -0.635 | -0.617
CCTAGCAGGCGAATCTGGGTCACTCAAGGCTTGA | 1.53 | 0.494 | 0.428 | 0.0113 | 0.669 | 2.71 | 0.222 | -0.0504 | -0.316
GCTCGGAGGACAAGGTCAGAGTTTTGTCCGTAGA | 3.25 | 3.1 | 3.94 | 0.706 | 2.55 | 3.11 | 1.72 | 1.65 | 0.974
ACTTTTAGTTGAGACGAGGGCAACCGATAGGTTG | 1.35 | 0.942 | 1.03 | 0.926 | 0.7 | 2.53 | 0.433 | 0.832 | 1.02
AGAACGAGGGCACGCTGAGTTGACAGCAGAGTAG | 1.43 | 2.35 | 2.33 | 1.6 | 1.73 | 2.16 | -0.174 | 2.32 | 1.79
CGTCAAAGTTCAACTAAGGTAACGGAAAGCACGC | 4.39 | 5.99 | 6.88 | 4.63 | 5.09 | 5.24 | 1.9 | 4.7 | 3.47
CTGACTGGGGCAGAAAGGTTACCATACCATCCGG | 2.57 | 2.08 | 1.66 | -0.154 | 1.88 | 1.34 | -0.00368 | 1.36 | 0.339
GCATATAGTTAATACAAGGTGAAAGTCCGATTGT | 0.847 | 0.222 | 0.365 | 0.966 | 0.312 | 2.89 | 1.18 | 0.11 | -0.0676
TATACAGGGTCAAAGGCCACAGTACGAATGTCGA | 3.85 | 6.13 | 5.62 | 3.08 | 7.97 | 3.53 | 1.28 | 5.15 | 3.15
AGAACAAGGGCACGCTGAGTTGATAGCAGAGTAG | 1.11 | 1.6 | 1.99 | 1.22 | 0.942 | 1.28 | -0.108 | 1.36 | 1.07
CCGAGTGGGGCATAAGGTTACCATAAGCCAGCCC | 1.32 | 1.46 | 0.809 | -0.545 | 1.22 | 2.01 | 1.09 | 0.143 | 0.036
AGACCGAGGGCAATGAGTTGATAGCACGGGTGGC | 0.894 | 0.934 | 1.36 | 1.31 | 0.545 | 0.481 | -0.368 |  | 3.16
CGAACTACGTCATTGACAGGACAGTGAATAGTAA | 0.0564 | 0.288 | 0.139 | 0.0473 | 0.152 | 0.0548 | -0.0847 | -0.122 | -0.012
AGAATGAGGTTATACGAAGATCAGGGAAGAAAGT | 0.559 | 1.71 | 1 | 1.38 | 2.09 | 2.01 | 0.403 | 1.13 | 0.752
TAGCCTAGGTCATATCGGGCCAGTATACGCTATA | 2.44 | 3.33 | 3.95 | 1.17 | 2.49 | 4.54 | 0.783 | 2.28 | 0.939
ATCTCTAGGTTACAAGTTCAGTGAAAGAGAGGAC | 2.77 | 2.81 | 2.37 | 1.65 | 1.76 | 2.02 | 1.48 | 2.7 | 2.9
